Six1-Eya2 blk = blocks human Six1 binding to Eya2; AlphaScreen GST-Six1/His-Eya2 binding, biochemical; hits give low values; activity change, % (test concentration not listed); 0.56% of 360,000 active; AID 651725; in the data active = activity change below about -65%; inconclusive = mostly about -30% to -63%
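Compounds are tested against tagged Six1 and Eya2 proteins bridged by glutathione donor and nickel acceptor beads; after a one-hour incubation at 37 °C without light, AlphaScreen emission is recorded.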
PKM2 act = activators of human pyruvate kinase M2; purified PKM2, Kinase-Glo ATP luminescence, activation; response scale: 0% is enzyme alone, no compound; P14618; 0.34% of 260,000 active; Potency, µM (doses to about 57.5 µM), for the others: at the top dose activation, actives largely listed as activators; also: potency is read from the fitted curve at half-maximal effect; nearly all actives have a fitted effect of over 55% in size
Target sequence (P14618 whole entry, looked up): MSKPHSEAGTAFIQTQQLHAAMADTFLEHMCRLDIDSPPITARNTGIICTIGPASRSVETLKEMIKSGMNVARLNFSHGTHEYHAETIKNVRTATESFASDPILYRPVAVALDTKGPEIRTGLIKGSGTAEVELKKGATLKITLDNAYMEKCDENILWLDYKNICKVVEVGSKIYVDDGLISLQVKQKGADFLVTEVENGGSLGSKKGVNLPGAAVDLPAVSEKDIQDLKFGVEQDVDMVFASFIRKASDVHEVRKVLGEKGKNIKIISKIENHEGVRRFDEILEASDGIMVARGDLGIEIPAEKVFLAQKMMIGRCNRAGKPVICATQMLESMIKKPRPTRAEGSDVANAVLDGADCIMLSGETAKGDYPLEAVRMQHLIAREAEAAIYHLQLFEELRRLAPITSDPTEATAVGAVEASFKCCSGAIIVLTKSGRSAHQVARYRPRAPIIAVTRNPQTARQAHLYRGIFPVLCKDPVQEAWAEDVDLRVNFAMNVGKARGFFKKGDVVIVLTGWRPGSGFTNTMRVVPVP
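Purified hPK-M2 (>95% pure) converted ADP (0.1 mM final) to ATP with 0.5 mM PEP in 50 mM imidazole pH7.2, KCl, MgCl2, Tween 20, BSA; 1 h at room temperature. ATP detected by Kinase-Glo luminescence.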
VP16 counter = Gal4-VP16 reporter inhibition counter-screen; Drosophila S2 Gal4-VP16 UAS-luciferase, luminescence, 20 h; Potency, µM (titrated, usually from 53.6 µM), for the others: at the top dose activity, negative = inhibition, actives largely listed as inhibitors; 3.5% of 310,000 active;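 also: Gal4-VP16 expression switched on by copper sulfate through the metallothionein promoter; potency is read from the fitted curve at half-maximal effect; nearly all actives have a fitted effect of over 50% in size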
RORg inh = ROR gamma (mouse) transcription inhibition | P51450 | Drosophila S2 Gal4-RORgamma UAS-luciferase reporter, 20 h | Potency, µM (doses to about 53.6 µM), inactives show top-dose activity change, negative = inhibition, actives largely listed as inhibitors | 5.4% of 310,000 active | AID 2551; also: potency is read from the fitted curve at half-maximal effect; nearly all actives have a fitted effect of over 60% in size
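Stable Schneider cell line, Gal4 DNA-binding domain fused to ROR gamma, UAS-luciferase. Cmpd 1 hr RT → CuSO4 700 uM final → 20 hr RT → luciferase reagent 10 min → luminescence.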
CtBP-E1A blk = CtBP/E1A binding inhibition; AID 651724; AlphaScreen GST-E1A/His-CtBP binding, 1536-well; hits give low values; activity change, % (no concentration beside the values); 0.49% of 340,000 active; in the data active = activity change below about -65%; inconclusive = mostly about -30% to -63%
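Homogeneous bead-based format: GST-tagged E1A captured on glutathione donor beads, His-tagged CtBP on nickel acceptor beads; compounds precede bead addition by 2 h at 37 °C.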
Numbers without * were called inactive; [ ] = dose if it differs, or a comment. Hits are enriched below; roughly 5.6% of the tested compounds scored in any of these assays. Unless noted, calls follow the shape of the dose curve; as a rule, active = well fitted curve in the direction sought with a large enough effect; inconclusive = small, poorly fitted or top-dose-only effect, or another doubt; inactive = no such curve, though single readings can be large; an effect the other way counts as inactive or inconclusive. % is scaled to controls: 0 for no effect and ±100 for the full control effect.

`CC1=C(C(=O)Nc2cc(C(=O)N(C)Cc3ccccc3)ccc2C)SCCO1` gave Six1-Eya2 blk -2, VP16 counter 2%, RORg inh -2% and CtBP-E1A blk -5.
For COC(=O)C(Cc1ccccc1)NCC(=O)Nc1cccc(Cl)c1C (stereo unspecified) the results were Six1-Eya2 blk 4, VP16 counter -6%, RORg inh -31% and CtBP-E1A blk 2.
Screening CCOc1cc(NC(=S)NCC2CCCO2)c(OCC)cc1NC(=O)CC(C)C (stereo unspecified) returned Six1-Eya2 blk 8, PKM2 act 4%, VP16 counter -13%, RORg inh 11µM* and CtBP-E1A blk 4.
For CC(C)NC(=O)CN(Cc1ccc(F)cc1)C(=O)CCC(=O)Nc1ccccn1 the results were Six1-Eya2 blk 7, PKM2 act -3%, VP16 counter 4%, RORg inh 0% and CtBP-E1A blk -4.
COc1cccc(CNC(=O)Cn2c(=O)c3cccn3c3ccccc32)c1 was read as Six1-Eya2 blk 4, VP16 counter -10% and RORg inh 1%.
For CCOc1cccc(C(=O)NC(=S)Nc2cccc(C)c2)c1 the results were Six1-Eya2 blk -20, PKM2 act -1%, VP16 counter 10µM*, RORg inh 2.5µM* and CtBP-E1A blk -7.
Cc1nc2ccc(NS(=O)(=O)c3c(C)c(C)cc(C)c3C)cc2s1 was read as Six1-Eya2 blk -2, PKM2 act 0%, VP16 counter -21%, RORg inh inconclusive and CtBP-E1A blk -3.
Screening C=C1[C@@H]2CC[C@H](C2)C1(C)C returned VP16 counter -4% and RORg inh 11%.
CCCCC(=O)Nc1ccc(C(=O)Nc2ccc(S(=O)(=O)Nc3ccc(C)cc3)cc2)cc1 was read as Six1-Eya2 blk 8, PKM2 act -14%, VP16 counter 11µM*, RORg inh inconclusive and CtBP-E1A blk -5.
c1ccc(-c2nc3nc4ccccc4nc3n2Cc2ccco2)cc1 was read as Six1-Eya2 blk -21, PKM2 act 24%, VP16 counter 20µM*, RORg inh -91% and CtBP-E1A blk 0.
Screening O=C(N/N=C\c1ccccc1O)c1ccccc1O returned VP16 counter 35µM* and RORg inh 1µM*.
`CCc1c(C(=O)N2CCCN(C)CC2)csc1C` gave Six1-Eya2 blk 2, PKM2 act -5% and CtBP-E1A blk -4.
`Nc1ccc(-c2nc3cc(N)ccc3o2)cc1` gave Six1-Eya2 blk -6, PKM2 act -7%, VP16 counter inconclusive, RORg inh inconclusive and CtBP-E1A blk -10.
For CCOC(=O)N1CCN(S(=O)(=O)c2ccc(C(=O)N(CCN(C)C)c3nc4c(C)cccc4s3)cc2)CC1 the results were Six1-Eya2 blk -8, PKM2 act 1%, VP16 counter -1%, RORg inh -24% and CtBP-E1A blk 0.
Screening CC(C)(C)c1ccc(C(=O)NC(=S)NCc2ccco2)cc1 returned Six1-Eya2 blk -8, PKM2 act -18%, VP16 counter 7.9µM*, RORg inh 6.3µM* and CtBP-E1A blk -8.
`Cc1ccc(NC(=O)CSCC(=O)OC(C)C(=O)Nc2ccc(S(N)(=O)=O)cc2)c(C)c1` (stereo unspecified) gave Six1-Eya2 blk 4 and CtBP-E1A blk 2.
CC(=O)Oc1c(-c2ccco2)oc2ccccc2c1=O was read as Six1-Eya2 blk -18, PKM2 act -25%, VP16 counter inconclusive, RORg inh 13µM* and CtBP-E1A blk -22.

Bioassay records as filed in PubChem.
